PubChem BioAssay (Tox21)
“And” between values parts separate entries of the source, which are not always exact repeats. Identical values can stand only once. Records with an inconclusive call do not appear. Entries that show only a call come without a potency. A structure can be active in one record and inactive in another. The source made the active and inactive calls. Unless noted, calls come from the whole dose curve; as a rule, active = well fitted curve in the direction sought with a large enough effect in the repeat runs; inconclusive = weak or mixed curves; inactive = no such curve, though single readings can be large; an effect the other way counts as inactive or inconclusive.

tested on: not listed separately; experiment: qHTS assay for identifying genotoxic compounds that show differential cytotoxicity against isogenic chicken DT40 cell lines with known DNA damage response pathways - Rad54/Ku70 mutant cell line (AID 743015); conditions: DT40 Rad54/Ku70 mutant viability, CellTiter-Glo, 40 h; series mostly up to 66.8 µM; activity change, negative = cytotoxicity: at the top concentration; note: nearly all actives have a fitted effect of over 60% in size; note: potency is the fitted concentration of half-maximal effect

Row | SMILES | Potency | activity change, negative = cytotoxicity
1 | CCSC(=O)N1CCCCCC1 | inactive | 
2 | CNC(=O)O/N=C(\SC)C(=O)N(C)C | 54.4 µM (active) | 
3 | Cl/C=C/Cl | inactive | 
4 | COC(C)(C)CCCC(C)C/C=C/C(C)=C/C(=O)OC(C)C (centres undefined) |  | 3.43% (inactive)
5 | CC(=O)/C=C/c1ccccc1 | inactive | 
6 | C/C=C/c1ccc2c(c1)OCO2 | inactive | 
7 | CNC(=O)O/N=C/C(C)(C)SC | inactive | 
8 | ClC(Cl)c1ccccc1 | inactive | 
9 | CN1C(=O)CCS(=O)(=O)C1c1ccc(Cl)cc1 (centres undefined) | inactive | 
10 | Cc1cc(O)ccc1Cl | inactive | 
11 | O=C(O)Cc1ccccc1 | inactive | 
12 | O=C(O)CCCc1ccc(N(CCCl)CCCl)cc1 | 3.86 µM (active) | 
13 | Cc1ccccc1N | inactive | 
14 | CNC(=O)O/N=C/C(C)(C)S(C)=O (centres undefined) | inactive | 
15 | O=C(O)C1C(C(=O)O)C2(Cl)C(Cl)=C(Cl)C1(Cl)C2(Cl)Cl (centres undefined) | inactive | 
16 | CN(C)C(=O)Nc1cccc(C(F)(F)F)c1 |  | 13.3% [at 95.1 µM] (inactive)
17 | Oc1ccc(Cl)cc1 | inactive | 
18 | CCOC(=O)CC(SP(=O)(OC)OC)C(=O)OCC (centres undefined) | inactive | 
19 | CC(C)c1cccc(C(C)C)c1O | inactive | 
20 | CNCC(O)c1ccc(O)cc1 (centres undefined) | inactive | 
21 | Cc1ccc(N)cc1 | inactive | 
22 | OCc1ccco1 |  | 12.6% [at 95.1 µM] (inactive)
23 | OC[C@@H](O)[C@H]1O[C@@H]2O[C@H](C(Cl)(Cl)Cl)O[C@@H]2[C@H]1O | inactive | 
24 | O=P1(NCCCl)OCCCN1CCCl (centres undefined) | inactive | 
25 | O=[N+]([O-])c1ccc(Cl)c(Cl)c1 | inactive | 
26 | N#Cc1ccccn1 | inactive | 
27 | CNc1cnn(-c2cccc(C(F)(F)F)c2)c(=O)c1Cl |  | 12.9% (inactive)
28 | CC(C)CCCCCCOC(=O)c1ccccc1C(=O)OCCCCCCC(C)C | inactive | 
29 | CC12CC1(C)C(=O)N(c1cc(Cl)cc(Cl)c1)C2=O (centres undefined) |  | -4.95% (inactive)
30 | COP(=S)(OC)Oc1ccc(SC)c(C)c1 | inactive and 61.1 µM (active) | 

tested on: not listed separately; experiment: qHTS assay to identify small molecule antagonists of the androgen receptor (AR) signaling pathway - cell viability counter screen (AID 743033; note: nearly all actives have a fitted effect of over 45% in size); conditions: AR-bla HEK293 viability, CellTiter-Glo luminescence, 16 h; series mostly up to 58.5 µM; activity change, negative = cytotoxicity: at the top concentration

Row | SMILES | outcome | activity change, negative = cytotoxicity
31 | CCSC(=O)N1CCCCCC1 | inactive | 
32 | CNC(=O)O/N=C(\SC)C(=O)N(C)C |  | 0.272% [at 78.9 µM] (inactive)
33 | Cl/C=C/Cl | inactive | 
34 | COC(C)(C)CCCC(C)C/C=C/C(C)=C/C(=O)OC(C)C (centres undefined) | inactive | 
35 | CC(=O)/C=C/c1ccccc1 | inactive | 
36 | C/C=C/c1ccc2c(c1)OCO2 | inactive | 
37 | CNC(=O)O/N=C/C(C)(C)SC | inactive | 
38 | ClC(Cl)c1ccccc1 | inactive | 
39 | CN1C(=O)CCS(=O)(=O)C1c1ccc(Cl)cc1 (centres undefined) | inactive | 
40 | Cc1cc(O)ccc1Cl | inactive | 
41 | O=C(O)Cc1ccccc1 | inactive | 
42 | O=C(O)CCCc1ccc(N(CCCl)CCCl)cc1 | inactive | 
43 | Cc1ccccc1N | inactive | 
44 | CNC(=O)O/N=C/C(C)(C)S(C)=O (centres undefined) | inactive | 
45 | O=C(O)C1C(C(=O)O)C2(Cl)C(Cl)=C(Cl)C1(Cl)C2(Cl)Cl (centres undefined) | inactive | 
46 | CN(C)C(=O)Nc1cccc(C(F)(F)F)c1 | inactive | 
47 | Oc1ccc(Cl)cc1 | inactive | 
48 | CCOC(=O)CC(SP(=O)(OC)OC)C(=O)OCC (centres undefined) | inactive | 
49 | CC(C)c1cccc(C(C)C)c1O | inactive | 
50 | CNCC(O)c1ccc(O)cc1 (centres undefined) | inactive | 
51 | Cc1ccc(N)cc1 | inactive | 
52 | OCc1ccco1 | inactive | 
53 | OC[C@@H](O)[C@H]1O[C@@H]2O[C@H](C(Cl)(Cl)Cl)O[C@@H]2[C@H]1O | inactive | 
54 | O=P1(NCCCl)OCCCN1CCCl (centres undefined) | inactive | 
55 | O=[N+]([O-])c1ccc(Cl)c(Cl)c1 | inactive | 
56 | N#Cc1ccccn1 | inactive | 
57 | CNc1cnn(-c2cccc(C(F)(F)F)c2)c(=O)c1Cl | inactive | 
58 | CC(C)CCCCCCOC(=O)c1ccccc1C(=O)OCCCCCCC(C)C | inactive | 
59 | CC12CC1(C)C(=O)N(c1cc(Cl)cc(Cl)c1)C2=O (centres undefined) | inactive | 
60 | COP(=S)(OC)Oc1ccc(SC)c(C)c1 | inactive | 

biological target: Androgen receptor (Homo sapiens) (UniProt P10275); experiment: qHTS assay to identify small molecule antagonists of the androgen receptor (AR) signaling pathway (AID 743035; active = well fitted inhibition curve with a large enough effect in the signal ratio in the repeat runs, not every such curve was filed as active; the % refers to the signal ratio; note: potency is the fitted concentration of half-maximal effect); conditions: HEK293 AR-UAS-bla, R1881-stimulated, beta-lactamase FRET, 16 h; series mostly up to 58.5 µM; activity change, negative = inhibition: at the top concentration
Outline: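 Antagonism is scored as loss of R1881-driven beta-lactamase reporter expression in HEK293 cells carrying the reporter under a UAS element, after 16 h co-treatment at 37C and a 2 h room-temperature FRET substrate read.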

Sequence of Androgen receptor (Homo sapiens) (P10275 whole entry, looked up): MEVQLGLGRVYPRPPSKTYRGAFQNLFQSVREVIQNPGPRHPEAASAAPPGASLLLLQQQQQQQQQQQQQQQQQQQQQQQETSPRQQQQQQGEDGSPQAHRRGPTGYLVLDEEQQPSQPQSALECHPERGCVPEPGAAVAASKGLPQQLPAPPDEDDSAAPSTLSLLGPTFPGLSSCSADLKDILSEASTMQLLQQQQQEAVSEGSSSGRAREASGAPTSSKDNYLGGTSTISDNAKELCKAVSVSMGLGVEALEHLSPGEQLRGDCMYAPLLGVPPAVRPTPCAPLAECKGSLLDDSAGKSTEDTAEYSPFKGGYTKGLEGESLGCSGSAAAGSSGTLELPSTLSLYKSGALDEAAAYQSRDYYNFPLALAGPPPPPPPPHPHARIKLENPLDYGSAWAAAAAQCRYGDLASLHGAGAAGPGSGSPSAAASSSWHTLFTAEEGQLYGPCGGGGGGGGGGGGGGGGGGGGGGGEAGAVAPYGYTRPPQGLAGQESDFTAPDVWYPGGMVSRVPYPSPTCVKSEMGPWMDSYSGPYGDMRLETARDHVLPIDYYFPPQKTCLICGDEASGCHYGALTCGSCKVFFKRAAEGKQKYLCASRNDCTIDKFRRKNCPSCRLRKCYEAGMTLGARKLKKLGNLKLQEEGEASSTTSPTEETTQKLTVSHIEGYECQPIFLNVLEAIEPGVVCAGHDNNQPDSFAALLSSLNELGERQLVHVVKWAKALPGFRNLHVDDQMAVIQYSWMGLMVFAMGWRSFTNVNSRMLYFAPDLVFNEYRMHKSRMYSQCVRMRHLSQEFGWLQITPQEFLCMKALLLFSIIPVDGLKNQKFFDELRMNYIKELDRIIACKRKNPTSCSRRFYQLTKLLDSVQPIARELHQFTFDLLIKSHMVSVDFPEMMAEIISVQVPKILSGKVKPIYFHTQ

Row | SMILES | Potency
61 | CNC(=O)O/N=C(\SC)C(=O)N(C)C | inactive
62 | COC(C)(C)CCCC(C)C/C=C/C(C)=C/C(=O)OC(C)C (centres undefined) | inactive
63 | CC(C)c1cccc(C(C)C)c1O | inactive
64 | CC12CC1(C)C(=O)N(c1cc(Cl)cc(Cl)c1)C2=O (centres undefined) | 6.14 µM (active) and 3.89 µM (active)

biological target: Androgen receptor (Homo sapiens) (UniProt P10275); experiment: qHTS assay to identify small molecule agonists of the androgen receptor (AR) signaling pathway (AID 743036; active = well fitted activation curve with a large enough effect in the signal ratio in the repeat runs, with a control signal flat, not every such curve was filed as active; the % refers to the signal ratio); conditions: HEK293 AR-UAS-bla GripTite, beta-lactamase FRET ratio, 16 h; series mostly up to 62.4 µM; activation: at the top concentration
Outline: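 Agonist activity was scored by beta-lactamase reporter fluorescence in stably transfected HEK293 cells exposed to compounds for 16 h at 37C and 5% CO2. Substrate loading took 2 h at room temperature.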

Row | SMILES | outcome
65 | CNC(=O)O/N=C(\SC)C(=O)N(C)C | inactive
66 | COC(C)(C)CCCC(C)C/C=C/C(C)=C/C(=O)OC(C)C (centres undefined) | inactive
67 | CC(C)c1cccc(C(C)C)c1O | inactive
68 | CC(C)CCCCCCOC(=O)c1ccccc1C(=O)OCCCCCCC(C)C | inactive
69 | CC12CC1(C)C(=O)N(c1cc(Cl)cc(Cl)c1)C2=O (centres undefined) | inactive

biological target: Androgen receptor (Homo sapiens) (UniProt P10275); experiment: qHTS assay to identify small molecule agonists of the androgen receptor (AR) signaling pathway using the MDA cell line (AID 743040; note: nearly all actives have a fitted effect of over 20% in size); conditions: MDA-kb2 AR-luc cells, MMTV luciferase, 16 h, stronger effect = higher value; series mostly up to 70.3 µM; activity change: at the top concentration
Outline: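 Luminescence from ONE-Glo, read after 30 min at room temperature, reflects MMTV-driven luciferase in MDA-kb2 cells (AR- and GR-responsive). Treatment lasted 16 h at 37C, 0% CO2.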

Row | SMILES | outcome
70 | CNC(=O)O/N=C(\SC)C(=O)N(C)C | inactive
71 | COC(C)(C)CCCC(C)C/C=C/C(C)=C/C(=O)OC(C)C (centres undefined) | inactive
72 | CC(C)c1cccc(C(C)C)c1O | inactive
73 | CC(C)CCCCCCOC(=O)c1ccccc1C(=O)OCCCCCCC(C)C | inactive
74 | CC12CC1(C)C(=O)N(c1cc(Cl)cc(Cl)c1)C2=O (centres undefined) | inactive

tested on: not listed separately; experiment: qHTS assay to identify small molecule antagonists of the androgen receptor (AR) signaling pathway using the MDA cell line - cell viability counter screen (AID 743041; note: nearly all actives have a fitted effect of over 45% in size); conditions: MDA-kb2 viability, CellTiter-Fluor, 16 h, cells co-treated with R1881 androgen agonist; series mostly up to 70.3 µM; viability change, negative = cytotoxic: at the top concentration
Outline: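 Viability counter screen run alongside the AR antagonist reporter: cells seeded 5 h before compound, R1881 added, 16 h incubation at 37C without CO2, fluorescent CellTiter-Fluor signal quantified.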

Row | SMILES | outcome | viability change, negative = cytotoxic
75 | CCSC(=O)N1CCCCCC1 | inactive | 
76 | CNC(=O)O/N=C(\SC)C(=O)N(C)C | inactive | 
77 | Cl/C=C/Cl | inactive | 
78 | COC(C)(C)CCCC(C)C/C=C/C(C)=C/C(=O)OC(C)C (centres undefined) | inactive | 
79 | CC(=O)/C=C/c1ccccc1 |  | -2.31% (inactive)
80 | C/C=C/c1ccc2c(c1)OCO2 | inactive | 
81 | CNC(=O)O/N=C/C(C)(C)SC |  | 2.64% [at 95 µM] (inactive)
82 | ClC(Cl)c1ccccc1 | inactive | 
83 | CN1C(=O)CCS(=O)(=O)C1c1ccc(Cl)cc1 (centres undefined) | inactive | 
84 | Cc1cc(O)ccc1Cl | inactive | 
85 | O=C(O)Cc1ccccc1 |  | -3.84% (inactive)
86 | O=C(O)CCCc1ccc(N(CCCl)CCCl)cc1 | inactive | 
87 | Cc1ccccc1N | inactive | 
88 | CNC(=O)O/N=C/C(C)(C)S(C)=O (centres undefined) | inactive | 
89 | O=C(O)C1C(C(=O)O)C2(Cl)C(Cl)=C(Cl)C1(Cl)C2(Cl)Cl (centres undefined) | inactive | 
90 | CN(C)C(=O)Nc1cccc(C(F)(F)F)c1 | inactive | 
91 | Oc1ccc(Cl)cc1 | inactive | 
92 | CCOC(=O)CC(SP(=O)(OC)OC)C(=O)OCC (centres undefined) | inactive | 
93 | CC(C)c1cccc(C(C)C)c1O | inactive | 
94 | CNCC(O)c1ccc(O)cc1 (centres undefined) | inactive | 
95 | Cc1ccc(N)cc1 | inactive | 
96 | OCc1ccco1 | inactive | 
97 | OC[C@@H](O)[C@H]1O[C@@H]2O[C@H](C(Cl)(Cl)Cl)O[C@@H]2[C@H]1O | inactive | 
98 | O=P1(NCCCl)OCCCN1CCCl (centres undefined) | inactive | 
99 | O=[N+]([O-])c1ccc(Cl)c(Cl)c1 | inactive | 
100 | N#Cc1ccccn1 | inactive | 
101 | CNc1cnn(-c2cccc(C(F)(F)F)c2)c(=O)c1Cl | inactive | 
102 | CC(C)CCCCCCOC(=O)c1ccccc1C(=O)OCCCCCCC(C)C | inactive | 
103 | CC12CC1(C)C(=O)N(c1cc(Cl)cc(Cl)c1)C2=O (centres undefined) |  | -0.197% (inactive)
104 | COP(=S)(OC)Oc1ccc(SC)c(C)c1 | inactive | 
